This note sets out measurements from PubChem BioAssay (NCATS).

Inconclusive results are not listed. Activity calls are given as the source filed them. Unless noted, the call rests on the fitted dose curve.

Test [1] addresses Peroxisome proliferator-activated receptor gamma (Homo sapiens) (UniProt P37231). Briefly: qHTS assay for small molecule agonists of peroxisome proliferator-activated receptor gamma signaling (AID 588536; active means well fitted curve in the direction sought with a large enough effect in the signal ratio, with a control signal flat, not every such curve was filed as active; the % refers to the signal ratio;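 further: 0% = DMSO basal wells and 100% = rosiglitazone at 2 µM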). Put shortly:
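HEK293 UAS-bla reporter line, 1% charcoal/dextran FBS; titration, 16 h, 37 C; CCF4 loading 2 h RT; fluorescence 460/530 nm. Normalized to rosiglitazone 2 uM = 100%, DMSO = 0%.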
(qHTS replaces the single test concentration by a dilution series.)

Test [2] is described as follows: qHTS assay for small molecule agonists of retinoid X receptor alpha signaling (AID 588544).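 On activation: 0% = DMSO basal wells and 100% = reference agonist.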 Particulars: HEK293T RXRa-UAS-bla, beta-lactamase reporter, 18 h; 530 nm emission.
Test [3] addresses Retinoic acid receptor RXR-alpha (Homo sapiens) (UniProt P19793). The test is described as above.
Test [4] addresses Thyroid hormone receptor beta (Homo sapiens) (UniProt P10828). The experiment in a line: qHTS assay for small molecule agonists of thyroid hormone receptor beta signaling (AID 588545).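 Further: 0% = DMSO only and 100% = 10 nM T3.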 Put shortly:
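Efficacy and EC50 values derive from Hill fits of qHTS titration data, normalized to 10 nM T3 and DMSO-only wells. HEK 293 reporter cells were stimulated for 18 hrs at 37 C, with beta-lactamase activity measured by CCF4 fluorescence.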

Test [5] in a line: qHTS assay for small molecule antagonists of retinoid X receptor alpha signaling (AID 588546; active means well fitted inhibition curve with a large enough effect in the signal ratio, with a control signal flat, not every such curve was filed as active; the % refers to the signal ratio;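 further: cells stimulated with 9-cis-retinoic acid as agonist; on the % scale 0 is the no-effect control and ±100 the full control effect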). Particulars: HEK293T RXRa-UAS-bla, beta-lactamase ratio, antagonist mode; measured here: W530 green channel, cytotoxicity proxy. Put shortly: (§1)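 Beta-lactamase reporter inhibition, read as CCF4 fluorescence ratio (ex 405, em 460/530 nm) after 2 h at RT. HEK293T UAS-bla cells, 2500/well, were stimulated with 9-cis-RA at 500 or 100 nM final alongside test compound for 18 h at 37 C.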

Test [6] has as its target Retinoic acid receptor RXR-alpha (Homo sapiens) (UniProt P19793). Described as above. Particulars: HEK293T RXRa-UAS-bla, beta-lactamase ratio, antagonist mode. The method, boiled down:
as §1

For test [7], the target named is Thyroid hormone receptor beta (Homo sapiens) (UniProt P10828). The experiment in a line: qHTS assay for small molecule antagonists of thyroid hormone receptor beta signaling (AID 588547; active means well fitted inhibition curve with a large enough effect in the signal ratio, with a control signal flat, not every such curve was filed as active; the % refers to the signal ratio;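 further: cells stimulated with 0.4 nM T3 agonist during compound exposure; series mostly up to about 77 µM; on the % scale 0 is the no-effect control and ±100 the full control effect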). Particulars: TR-UAS-bla HEK293, beta-lactamase ratio, antagonist mode, 18 h. The method, boiled down:
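TR-UAS-bla GripTite HEK293 cells in 2% charcoal/dextran FBS medium were preincubated 4 h at 37 C, given compound (0.59 nM to 92 uM) plus 0.4 nM T3 (final) for 18 h, then CCF4 for 2 h at RT; Hill fit gave IC50.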

The target of test [8] is Voltage-gated inwardly rectifying potassium channel KCNH2 (Homo sapiens) (UniProt Q12809). Briefly: qHTS Assay for Small Molecule Inhibitors of the Human hERG Channel Activity (AID 588834; active means well fitted inhibition curve with a large enough effect;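 further: top concentration of the series differs between compounds; on the % scale 0 is the no-effect control and ±100 the full control effect; lower thallium flux fluorescence means stronger hERG block; nearly all actives have a fitted effect of over 50% in size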). The method, boiled down: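 Blockade is seen as reduced FluxOR thallium-flux fluorescence in U2OS cells expressing hERG from a BacMam construct, in Opti-MEM with 2% FCS. Concentration-response data fitted to the Hill equation for AC50.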

Test [9] in a line: qHTS assay for small molecule agonists of the antioxidant response element (ARE) signaling pathway (AID 651741; active means well fitted activation curve with a large enough effect in the signal ratio; the % refers to the signal ratio; further: potency means the concentration at half of the fitted maximal effect; on activation: % of control where 0% means no effect). Put shortly: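 Compounds in DMSO are pinned onto HepG2 ARE-bla cells (2,000/well) that were preincubated 5 h; plates stay 16 h at 37 C, then beta-lactamase activity is detected with LiveBLAzer B/G substrate by fluorescence.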
The nature of test [10]: qHTS assay for small molecule activators of the p53 signaling pathway (AID 651743; active means well fitted activation curve with a large enough effect in the signal ratio, not every such curve was filed as active; the % refers to the signal ratio; further: series mostly up to about 92 µM; % of control where 0% means no effect). Particulars: HCT-116 p53RE-bla, beta-lactamase FRET ratio, 16 h; stronger effect = higher value. Put shortly:
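Cell-based beta-lactamase reporter (p53 response elements, HCT-116 background). After a 5-hour preincubation, cells received compound for 16 hours at 37 C; substrate development ran 2 hours at room temperature.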

Test [11] in a line: qHTS assay for small molecule activators of the nuclear factor-kappa B (NF-kB) signaling pathway (AID 651749; active means well fitted activation curve with a large enough effect in the signal ratio; the % refers to the signal ratio; further: series mostly up to about 77 µM; % of control where 0% means no effect). Particulars: NF-kB-bla ME-180 cells, beta-lactamase FRET ratio, 16 h; stronger effect = higher value. The method, boiled down:
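Screening used 2,000 ME-180 reporter cells per well exposed to pinned compound (23 nL) or DMSO; after 16 hr at 37C, beta-lactamase expression under NF-kB control was assessed through FRET.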

Test [12] can be described thus: qHTS assay for small molecule antagonists of peroxisome proliferator-activated receptor delta signaling (AID 588535; active means well fitted inhibition curve with a large enough effect in the signal ratio, with a control signal flat, not every such curve was filed as active; the % refers to the signal ratio;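 on max response: cells co-treated with a PPAR-delta agonist as stimulator during compound exposure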). Particulars: HEK293T PPARd-UAS-bla, beta-lactamase FRET ratio, 18 h; 460 nm channel. The method, boiled down:
(§2)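 Reporter: UAS-bla under PPAR-delta response element, HEK293T host. Medium: 2% charcoal/dextran FBS. Dosing: titration, 18 hrs, 37 C. Detection: CCF4, 2 hrs RT, 405 ex/460 and 530 em.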

In test [13] the target is Peroxisome proliferator-activated receptor delta (Homo sapiens) (UniProt Q03181). The description is as above. The method, boiled down: as §2
Test [14] has as its target Vitamin D3 receptor (Homo sapiens) (UniProt P11473). The experiment in a line: qHTS assay for small molecule antagonists of vitamin D receptor signaling (AID 588541).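 Further: receptor activated by calcitriol during compound treatment; series mostly up to about 77 µM; on the % scale 0 is the no-effect control and ±100 the full control effect.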 The method, boiled down: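 VDR-UAS-bla HEK293T cells (2000/well, 2% charcoal-stripped FBS) were treated with titrated compounds plus 1-alpha,25-dihydroxyvitamin D3 (50 nM or 3 nM final) for 16 h at 37 C. CCF4 beta-lactamase fluorescence was read; Hill fits gave IC50.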

The target is the same in test [15]. The experiment in a line: qHTS assay for small molecule agonists of vitamin D receptor signaling (AID 588543).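 Further: 0% = DMSO basal and 100% = reference agonist control.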 The method, boiled down: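 Measured: β-lactamase reporter activity (CCF4, 405 nm excitation, 460/530 nm emission) in HEK293T VDR-UAS-bla cells after 16 h compound exposure at 37 °C. Normalization against 50 nM 1α,25-dihydroxyvitamin D3 and DMSO; Hill-fit EC50.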

The target in test [16] is Peroxisome proliferator-activated receptor gamma (Homo sapiens) (UniProt P37231). The experiment in a line: qHTS assay for small molecule antagonists of peroxisome proliferator-activated receptor gamma signaling (AID 588537; active means well fitted inhibition curve with a large enough effect in the signal ratio, with a control signal flat, not every such curve was filed as active; the % refers to the signal ratio;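 further: reporter cells co-stimulated with 50 nM rosiglitazone agonist during compound treatment; % of control where 0% means no effect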). The method, boiled down: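 We seeded GeneBLAzer HEK293 reporter cells at 3000 per well, allowed 6-6.5 h attachment at 37 C, then co-treated with test compound titrations and 50 nM rosiglitazone overnight (16 h). Inhibition was quantified from 460/530 nm emission ratios.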
Peroxisome proliferator-activated receptor gamma (Homo sapiens), sequence (P37231 whole entry, looked up): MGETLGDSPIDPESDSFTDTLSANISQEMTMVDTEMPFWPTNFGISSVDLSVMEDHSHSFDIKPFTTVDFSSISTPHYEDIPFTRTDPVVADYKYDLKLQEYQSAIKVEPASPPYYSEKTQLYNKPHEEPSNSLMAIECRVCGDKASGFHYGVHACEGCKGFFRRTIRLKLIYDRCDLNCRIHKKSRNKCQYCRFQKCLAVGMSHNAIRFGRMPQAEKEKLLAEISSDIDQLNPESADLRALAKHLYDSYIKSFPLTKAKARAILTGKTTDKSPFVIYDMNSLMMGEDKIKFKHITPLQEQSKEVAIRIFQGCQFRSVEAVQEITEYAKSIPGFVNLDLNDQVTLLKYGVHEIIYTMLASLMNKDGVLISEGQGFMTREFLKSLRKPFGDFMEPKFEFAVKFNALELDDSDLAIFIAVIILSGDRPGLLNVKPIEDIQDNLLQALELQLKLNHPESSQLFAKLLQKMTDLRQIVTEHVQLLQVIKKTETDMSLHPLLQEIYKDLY

Peroxisome proliferator-activated receptor delta (Homo sapiens), sequence (Q03181 whole entry, looked up): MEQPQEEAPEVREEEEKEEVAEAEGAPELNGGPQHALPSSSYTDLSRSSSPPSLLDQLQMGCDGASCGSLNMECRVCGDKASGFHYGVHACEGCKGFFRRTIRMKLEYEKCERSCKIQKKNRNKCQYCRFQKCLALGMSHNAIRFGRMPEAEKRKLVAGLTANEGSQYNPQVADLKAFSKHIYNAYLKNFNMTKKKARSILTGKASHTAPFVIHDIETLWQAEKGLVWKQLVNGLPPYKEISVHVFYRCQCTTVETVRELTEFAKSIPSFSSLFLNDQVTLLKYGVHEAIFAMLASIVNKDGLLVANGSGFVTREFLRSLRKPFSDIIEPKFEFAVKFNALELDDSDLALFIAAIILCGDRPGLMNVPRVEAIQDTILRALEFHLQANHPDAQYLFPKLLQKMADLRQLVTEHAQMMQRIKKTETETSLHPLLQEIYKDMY
Retinoic acid receptor RXR-alpha (Homo sapiens), sequence (P19793 whole entry, looked up): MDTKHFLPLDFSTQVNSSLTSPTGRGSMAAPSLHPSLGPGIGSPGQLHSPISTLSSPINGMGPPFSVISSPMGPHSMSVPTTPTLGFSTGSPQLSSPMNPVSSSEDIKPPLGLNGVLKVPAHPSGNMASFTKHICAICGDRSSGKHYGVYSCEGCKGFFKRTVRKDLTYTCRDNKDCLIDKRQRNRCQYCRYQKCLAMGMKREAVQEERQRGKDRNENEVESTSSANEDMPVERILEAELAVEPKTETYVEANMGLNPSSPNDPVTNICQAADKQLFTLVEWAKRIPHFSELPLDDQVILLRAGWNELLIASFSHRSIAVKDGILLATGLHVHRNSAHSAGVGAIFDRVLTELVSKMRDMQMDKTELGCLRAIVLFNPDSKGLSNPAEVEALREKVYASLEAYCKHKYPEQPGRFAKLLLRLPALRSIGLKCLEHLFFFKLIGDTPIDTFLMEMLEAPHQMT
Thyroid hormone receptor beta (Homo sapiens), sequence (P10828 whole entry, looked up): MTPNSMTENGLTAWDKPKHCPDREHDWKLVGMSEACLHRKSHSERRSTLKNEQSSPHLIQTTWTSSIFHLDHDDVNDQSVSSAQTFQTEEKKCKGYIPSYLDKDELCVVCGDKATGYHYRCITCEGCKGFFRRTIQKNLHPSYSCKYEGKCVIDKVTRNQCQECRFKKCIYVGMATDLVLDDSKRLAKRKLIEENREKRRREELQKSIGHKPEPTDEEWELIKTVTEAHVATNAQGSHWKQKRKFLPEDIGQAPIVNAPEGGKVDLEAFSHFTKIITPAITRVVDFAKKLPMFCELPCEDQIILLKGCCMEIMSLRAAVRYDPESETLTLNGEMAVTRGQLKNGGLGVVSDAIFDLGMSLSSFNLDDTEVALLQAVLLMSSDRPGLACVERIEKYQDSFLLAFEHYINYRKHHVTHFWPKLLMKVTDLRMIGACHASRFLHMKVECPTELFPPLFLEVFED
Voltage-gated inwardly rectifying potassium channel KCNH2 (Homo sapiens), sequence (Q12809 whole entry, looked up): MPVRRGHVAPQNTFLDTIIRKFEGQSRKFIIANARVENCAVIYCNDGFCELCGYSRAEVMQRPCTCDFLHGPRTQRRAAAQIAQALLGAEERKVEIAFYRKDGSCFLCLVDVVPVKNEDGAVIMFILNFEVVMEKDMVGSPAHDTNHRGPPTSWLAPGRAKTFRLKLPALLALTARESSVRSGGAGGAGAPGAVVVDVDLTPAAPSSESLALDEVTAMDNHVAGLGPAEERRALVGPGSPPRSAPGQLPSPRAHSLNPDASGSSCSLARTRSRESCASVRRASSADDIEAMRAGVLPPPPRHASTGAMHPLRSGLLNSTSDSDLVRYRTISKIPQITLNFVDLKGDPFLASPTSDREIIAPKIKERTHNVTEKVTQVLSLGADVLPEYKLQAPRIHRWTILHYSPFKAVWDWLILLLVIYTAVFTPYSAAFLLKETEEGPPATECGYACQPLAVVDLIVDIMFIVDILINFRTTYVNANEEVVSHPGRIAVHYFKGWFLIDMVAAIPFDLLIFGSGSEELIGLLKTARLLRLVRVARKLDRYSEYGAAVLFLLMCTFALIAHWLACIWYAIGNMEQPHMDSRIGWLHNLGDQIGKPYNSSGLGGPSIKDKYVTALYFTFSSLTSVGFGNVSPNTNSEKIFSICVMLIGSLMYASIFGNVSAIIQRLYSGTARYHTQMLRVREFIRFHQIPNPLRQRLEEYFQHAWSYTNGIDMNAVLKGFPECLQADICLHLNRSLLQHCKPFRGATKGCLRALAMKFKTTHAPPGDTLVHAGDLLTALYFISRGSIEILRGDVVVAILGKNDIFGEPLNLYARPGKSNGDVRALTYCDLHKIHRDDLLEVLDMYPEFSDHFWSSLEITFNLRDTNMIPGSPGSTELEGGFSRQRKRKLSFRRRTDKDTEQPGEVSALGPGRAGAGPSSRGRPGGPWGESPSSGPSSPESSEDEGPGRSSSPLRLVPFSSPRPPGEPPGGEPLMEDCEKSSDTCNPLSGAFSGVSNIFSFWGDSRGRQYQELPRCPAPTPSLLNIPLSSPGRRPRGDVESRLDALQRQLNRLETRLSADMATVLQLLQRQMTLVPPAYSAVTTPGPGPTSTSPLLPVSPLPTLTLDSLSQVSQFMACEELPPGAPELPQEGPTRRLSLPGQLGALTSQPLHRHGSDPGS
Vitamin D3 receptor (Homo sapiens), sequence (P11473 whole entry, looked up): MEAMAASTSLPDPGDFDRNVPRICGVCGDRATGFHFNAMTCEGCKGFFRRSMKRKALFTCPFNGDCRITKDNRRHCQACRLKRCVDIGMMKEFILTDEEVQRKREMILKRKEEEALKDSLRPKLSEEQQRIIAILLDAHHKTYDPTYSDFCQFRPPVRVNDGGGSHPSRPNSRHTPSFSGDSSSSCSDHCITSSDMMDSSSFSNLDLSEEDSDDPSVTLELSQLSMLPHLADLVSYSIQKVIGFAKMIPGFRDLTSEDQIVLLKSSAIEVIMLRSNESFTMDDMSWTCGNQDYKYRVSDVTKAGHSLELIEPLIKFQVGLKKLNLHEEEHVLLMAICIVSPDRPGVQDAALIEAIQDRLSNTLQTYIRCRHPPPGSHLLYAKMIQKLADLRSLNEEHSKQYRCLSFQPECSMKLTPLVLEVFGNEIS

As for `Cc1ccc2c(c1[N+](=O)[O-])C(=O)c1ccccc1C2=O`, the molecule was classed as inactive in [1], in [3] and in test [4]. Besides, the max response in test [2] was -1.88%; in test [5], -5.46%; in test [6] it was -0.36% (inactive). Besides, the activity change % (negative = inhibition) in [7] is -11.5% (inactive). The Potency entry in test [8] is “inactive”. In [9], the Potency was 11.9 µM (active). Further, the activation in [10] was 7.91% (inactive); in [11], -0.166% (inactive).
As for `CC(=O)OCc1ccco1`, the max response in test [12] is -12.4%; in test [2], 9.34%; in test [5], -0.347%; in [6], 29.2% (inactive). Moreover, the Potency entry in test [13] and in test [8] was “inactive” in each case. Also, the outcome in test [1], in test [14], in [15] and in test [3] was inactive. The activity change % (negative = inhibition) in test [7] was -12.4% (inactive). The activation in [11] is 0.228% (inactive).
With `BrC/C=C/CBr`, the max response was 20.5% in test [12], 2.54% in [2], -0.458% in [5] and -9.94% (inactive) in test [6]. The Potency result in test [13] and in test [8] was “inactive” in each case. Moreover, the molecule was called inactive in test [1], in test [16], in test [3] and in [4]. Besides, the activity change % (negative = inhibition) in test [7] was 15.3% (inactive). Besides, the Potency in test [9] is 42.2 µM (active). The activation in test [10] is 0.265% (inactive); in test [11], 0.2% (inactive).
Consider `CCC=O`, for which the max response was -3.11% in [12], 2.22% in test [2] and -6.66% in test [5]. Besides, the Potency entry in test [13], in test [8] and in test [9] was “inactive” in each case. Further, the result in [1] and in test [3] was inactive. Besides, the activity change % (negative = inhibition) in test [7] is -3.74% (inactive). Moreover, the activation was -0.942% (inactive) in [10] and -1.21% (inactive) in [11].
Take `N#CCc1ccccc1[N+](=O)[O-]`: the max response in test [12] was 42%; in [2] it was -1.87%; in test [5], 20.6%; in test [6], -6.12% (inactive). Besides, the Potency entry in test [13] and in test [8] was “inactive” each time. Also, the molecule was classed as inactive in test [1], in test [14], in test [3] and in [4]. Moreover, the activity change % (negative = inhibition) in [7] was -13.4% (inactive). In addition, in test [9], the Potency was 42.2 µM (active). In addition, the activation in test [10] was -2.66% (inactive); in [11] it was -0.713% (inactive).
As to `C=C(C)C(N)=O`, the call in test [1], in test [14], in test [15] and in test [3] was inactive. Further, the results for the max response in test [2], in test [5] and in test [6] were -0.693%, -10.5% and 23.8% (inactive), respectively. For the same molecule, in [7], the activity change % (negative = inhibition) is -24.4% (inactive). Also, the Potency result in test [8] and in test [9] was “inactive” in each case. Besides, the activation in test [10] is -2.66% (inactive); in test [11], -0.276% (inactive).
`Cc1ccccc1Br`: the result in test [1], in test [15] and in test [3] was inactive. Also, the max response in test [2] is -14.2%; in test [5] it was 1.58%; in test [6] it was 1.27% (inactive). The Potency entry in [8] and in [9] was “inactive” in each case. Moreover, the activation in test [11] was -0.604% (inactive).
Regarding `O=C(O)c1c(Cl)cccc1Cl`, the call in test [1], in test [16], in test [3] and in test [4] was inactive. The max response in [2] was -13.5%; in test [5] it was 2.22%; in test [6], 13.3% (inactive). Also, the activity change % (negative = inhibition) in test [7] is 3.89% (inactive). Also, the Potency entry in [8] and in test [9] was “inactive” each time. In addition, in [10], the activation was -0.426% (inactive).
As for `Nc1ccccc1S(=O)(=O)O`, the max response in test [12] was -23.8%; in test [2], 0.0246%; in [5], -2.85%; in test [6] it was 1.63% (inactive). In addition, the Potency entry in [13] and in test [8] was “inactive” throughout. The outcome in [1], in [16], in test [14], in test [3] and in [4] was inactive. For the same molecule, the activity change % (negative = inhibition) in test [7] was 5.88% (inactive). For the same molecule, the figures for the activation in [10] and in [11] were -0.779% (inactive) and -0.0968% (inactive), respectively.
In the case of `CCCOCC(C)O` (centres undefined), the max response was -0.284% in test [12], -2.42% in test [2], -6.13% in test [5] and 0.524% (inactive) in test [6]. Besides, the Potency result in [13] and in test [8] was “inactive” throughout. For the same molecule, the result in test [1], in [16], in test [14] and in test [3] was inactive. The activity change % (negative = inhibition) in [7] is 0.569% (inactive).
